The test system of one experiment is CAMKK1. The conditions noted are these: concentration: 1 μM, replicates: in singlicate; n = 1.
`Nc1ncc(-c2cn[nH]c2)c2scc(-c3ccc4c(c3)CCN4C(=O)Cc3ccccc3)c12` [GSK2593067]: the “%Inh” value was found to be 56%.

For the compound `CN(C)c1ncnc2nc[nH]c12` [SKF-31736], the “%Inh” value is 15%.

As to `Cl.Cl.NC(CNC(=O)c1cc(Br)c(-c2ccnc3[nH]ccc23)s1)c1ccccc1` (stereo not drawn) [GSK1322949], the “%Inh” value was found to be 8%.

With `CNc1nccc(-c2ccc3c(N)n[nH]c3c2)n1` [GSK2206003], the “%Inh” value was 10%.

Turning to `COc1cc(Nc2ccnc3cc(-c4ccncc4)ccc23)cc(OC)c1OC.Cl` [GW494610], the “%Inh” value is 7%.

As for `COc1cccc(-c2nc(-c3ccccc3)[nH]c2-c2ccncc2)c1` [SB-610250], the “%Inh” value was 0%.

Consider `O=C1NC(=O)C(c2ccccc2Cl)=C1Nc1cccc(Cl)c1` [SB-342409], for which the “%Inh” value worked out at 21%.

As for `O=C(O)C(F)(F)F.O=c1[nH]ccc2nc(N[C@@H]3CCNC3)nc(Nc3cc(Cl)cc(Cl)c3)c12` [GSK2188764], the “%Inh” value is on record as 75%.

In a further experiment the test system is CAMKK2. The conditions noted are these: concentration: 1 μM, replicates: in singlicate; n = 1.
Turning to `O=C(Nc1n[nH]c2cc(-c3cccs3)ccc12)C1CC1` [SB-731284], the “%Inh” value came out at 0%.

As for `Fc1cc(Cl)ccc1Nc1ccnc2cc(-c3ccc(CN4CCSCC4)o3)ccc12` [GW560106], the “%Inh” value stood at 21%.

Consider `Fc1cc(Cl)ccc1Nc1ccnc2cc(-c3ccc(CN4CCOCC4)o3)ccc12` [GW560109], for which the “%Inh” value amounted to 0%.

For the compound `COc1ccc(NC(=O)c2ccoc2)cc1-c1ccc(C(=O)NCC2CC2)cc1` [GW810437], the “%Inh” value was determined as 30%.

Turning to `COC(=O)Nc1nc2ccc(Oc3ccc(CC(=O)Nc4cc(C(F)(F)F)ccc4F)cc3)cc2[nH]1` [GW680903], the “%Inh” value is 9%.

Consider `O=C(Nc1n[nH]c2nc(-c3cccc(O)c3)ccc12)C1CC1` [SB-711805], for which the “%Inh” value is given as 0%.

For `Cc1cccc(Nc2nc(N[C@H]3CCCC[C@H]3N)ncc2C(N)=O)c1.Cl` [GSK986310], the “%Inh” value turned out to be 26%.

For the compound `CCn1c(-c2nonc2N)nc2c(-c3ccccc3)ncc(OCCCN)c21.O=C(O)C(F)(F)F.O=C(O)C(F)(F)F` [GSK260205], the “%Inh” value came to 0%.

On to `COc1ccc(C)c(Nc2ccnc(Nc3ccc(-c4cnc[nH]4)cc3)n2)c1.Cl` [GW784041], for which the “%Inh” value came to 0%.

`CS(=O)(=O)c1cccc(CNc2nc(Nc3ccc4c(c3)CCC(=O)N4)ncc2C(F)(F)F)c1`: the “%Inh” value is 9%.

`O=C(O)C(F)(F)F.O=c1[nH]ccc2nc(N[C@@H]3CCNC3)nc(Nc3ccc4c(c3)S(=O)(=O)CC4)c12` [GSK2181306]: the “%Inh” value is given as 40%.

With `COc1cc(Nc2nccc(N3CCC(NS(=O)(=O)c4ccc(NC(C)=O)cc4)CC3)n2)cc(OC)c1OC` [GSK1379825], the “%Inh” value is given as 8%.

As for `CN(C)CCNS(=O)(=O)c1ccc(-c2ccnc3[nH]ccc23)cc1` [GSK977620], the “%Inh” value is given as 0%.

With `Nc1cccc(-c2ccc3c(N)n[nH]c3c2)c1` [GSK2193613], the “%Inh” value worked out at 13%.

For `Cc1ccc(NC(=O)c2ccnc(N3CCCCC3)c2)cc1-c1ccc(C(=O)NCC2CC2)cc1` [GW775610], the “%Inh” value came to 0%.

On to `c1ccc(Oc2ccc(Nc3ccnc4cc(-c5ccc(CN6CCCCC6)o5)ccc34)cc2)nc1` [GW567143], for which the “%Inh” value is reported as 0%.

In the case of `CC(C)c1nc(-c2cccc(NS(=O)(=O)c3c(F)cccc3F)c2)c(-c2ccnc(Nc3ccc(N4CCOCC4)nc3)n2)s1.Cl` [GSK1723980], the “%Inh” value is reported as 6%.

For `CN(c1ccc(NC(=O)N2CCN(CCCN3CCOCC3)CC2)cc1)c1ccnc(Nc2ccc(CS(C)(=O)=O)cc2)n1.Cl` [GW830899], the “%Inh” value is given as 0%.

As for `Cn1cc(-c2ccc3c(c2)CCN3C(=O)Cc2cc(F)cc(F)c2F)c2c(N)ncnc21` [GSK2634140], the “%Inh” value came to 1%.

Turning to `CC(C)NCC(Cc1ccccc1)NC(=O)c1cc(Br)c(-c2ccnc3[nH]ccc23)s1.Cl.Cl` (stereo not drawn) [GSK1383281], the “%Inh” value is 19%.

As to `COc1cccc(C2=C(Nc3cccc(O)c3)C(=O)NC2=O)c1` [SB-390771], the “%Inh” value is reported as 28%.

As to `COc1cccc(CC(=O)N2CCc3cc(-c4cn(C)c5ncnc(N)c45)ccc32)c1` [GSK2608899], the “%Inh” value came to 9%.

On to `O=C(Nc1n[nH]c2nc(-c3ccccc3O)ccc12)C1CC1` [SB-711880], for which the “%Inh” value is 0%.

Take `N#CC1(c2cccc(C(=O)Nc3cccc(Oc4ccc5nc(NC(=O)C6CC6)sc5n4)c3)c2)CC1`: the “%Inh” value was found to be 99.6%.

With `COc1cc(Nc2nccc(N3CCC(NC(=O)Nc4ccc5c(c4)OCO5)C3)n2)cc(OC)c1OC` (stereo not drawn) [GSK1379766], the “%Inh” value was 24%.

Consider `Cc1ccc(-c2ccc3occ(-c4ccc(S(C)=O)cc4)c3c2)nn1` (stereo not drawn), for which the “%Inh” value is recorded as 20%.

`CN(c1ccc(F)c(NC(=O)c2cccc(OC(C)(C)C#N)c2Cl)c1)c1ccc2nc(NC(=O)C3CC3)sc2n1`: the “%Inh” value is recorded as 0%.

`CN(c1ccc2c(c1)nc(NCc1ccccc1)n2C)c1ccnc(Nc2ccc(CS(C)(=O)=O)cc2)n1.Cl` [GW811603]: the “%Inh” value worked out at 0%.

`Nc1ncc(-c2ccc3nccc(-c4ccncc4)c3c2)cc1S(=O)(=O)N1CCCCC1` [GSK1693850]: the “%Inh” value is given as 33%.

As for `Nc1ncc(-c2cn[nH]c2)c2scc(-c3ccc4c(c3)CCN4C(=O)Cc3ccccc3)c12` [GSK2593067], the “%Inh” value came out at 8%.

Turning to `CN(C)c1ncnc2nc[nH]c12` [SKF-31736], the “%Inh” value came out at 25%.

Consider `Cl.Cl.NC(CNC(=O)c1cc(Br)c(-c2ccnc3[nH]ccc23)s1)c1ccccc1` (stereo not drawn) [GSK1322949], for which the “%Inh” value is reported as 29%.

On to `CNc1nccc(-c2ccc3c(N)n[nH]c3c2)n1` [GSK2206003], for which the “%Inh” value was found to be 13%.

As for `COc1cc(Nc2ccnc3cc(-c4ccncc4)ccc23)cc(OC)c1OC.Cl` [GW494610], the “%Inh” value is on record as 0%.

As for `COc1cccc(-c2nc(-c3ccccc3)[nH]c2-c2ccncc2)c1` [SB-610250], the “%Inh” value is recorded as 0%.

As to `O=C1NC(=O)C(c2ccccc2Cl)=C1Nc1cccc(Cl)c1` [SB-342409], the “%Inh” value was 0%.

For `O=C(O)C(F)(F)F.O=c1[nH]ccc2nc(N[C@@H]3CCNC3)nc(Nc3cc(Cl)cc(Cl)c3)c12` [GSK2188764], the “%Inh” value is 46%.

The record behind these values is paper PMC5540273 (PLoS ONE, 2017).
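Further: KINOMEscan kinase panel screen.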
